“And” between values parts separate entries of the source, which are not always exact repeats. Equal values may be shown once. Results filed as inconclusive are left out. Where a call stands in place of a potency, no number is given. The source made the active and inactive calls. The call rests on the fitted dose curve; in most records, active means well fitted inhibition curve with a large enough effect; inconclusive means small, poorly fitted or top-dose-only effect; inactive means flat fitted curve, though single readings scatter.
These molecules were tested on Zika virus NS2B-NS3 protease (assay: Primary screen GU AMC qHTS for Zika virus inhibitors (AID 1347154; further: nearly all actives have a fitted effect of over 70% in size)). Settings: Zika NS2B-NS3 unlinked protease, AMC fluorogenic substrate; series mostly up to 54.1 µM.
Outline: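 Unlinked Zika NS2B hydrophilic domain–NS3 protease complex at 25 nM in 10 mM Tris-HCl pH 8.0, 0.01% Tween 20, with an AMC peptide substrate. Fluorescence change (340/450 nm) over 15 min at room temperature, normalized to controls, fitted to 4-parameter Hill.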
For `CC(C)Cn1cnc2c(N)nc3ccccc3c21`, the Potency was “inactive”. With `O=C(O)CCn1c2c(c3ccccc31)C[C@H](NS(=O)(=O)c1ccc(F)cc1)CC2` the Potency was “inactive”. For `COc1cccc(N(C)C(=S)Oc2ccc3c(c2)CCCC3)n1`, the Potency was “inactive”. For `C#CCN[C@@H]1CCc2ccccc21`, the Potency was “inactive”. For `Nc1ccc(S(=O)(=O)Nc2ccccn2)cc1`, the Potency was “inactive”. For `CCOCC(O)COc1ccc(NC(=O)CC[S+](C)C)cc1` (configuration not stated), the Potency was “inactive”. For `C[C@@H]1CN(c2c(F)c(N)c3c(=O)c(C(=O)O)cn(C4CC4)c3c2F)C[C@H](C)N1`, the Potency was “inactive”. In the case of `O=C(N[C@H](CO)[C@H](O)c1ccc([N+](=O)[O-])cc1)C(Cl)Cl`, the Potency is reported as “inactive”. In the case of `COc1ccc2cc3[n+](cc2c1OC)CCc1cc2c(cc1-3)OCO2`, the Potency is reported as “inactive”. With `CC(C)OC(=O)OCOP(=O)(CO[C@H](C)Cn1cnc2c(N)ncnc21)OCOC(=O)OC(C)C` the Potency was “inactive”. `CC(C)OC(=O)C(C(=O)OC(C)C)=C1SC=CS1` was tested, and the Potency was “inactive”. With `CCC(C)(C)c1ccc(CC(C)CN2C[C@@H](C)O[C@@H](C)C2)cc1` (some centres not stated) the Potency was “inactive”. With `CN1CCN(c2c(F)cc3c(=O)c(C(=O)O)cn(CCF)c3c2F)CC1` the Potency was “inactive”. `O=P(O)(O)C(O)(Cc1cccnc1)P(=O)(O)O` was tested, and the Potency was “inactive”. In the case of `C[C@@H](NCCCc1cccc(C(F)(F)F)c1)c1cccc2ccccc12`, the Potency is reported as “inactive”. With `O=S(=O)(c1cccc2cnccc12)N1CCCNCC1` the Potency was “inactive”. With `Cn1c(=O)c2c(ncn2CC(O)CO)n(C)c1=O` (configuration not stated) the Potency was “inactive”. With `CCn1cc(C(=O)O)c(=O)c2cc(F)c(N3CCNCC3)nc21` the Potency was “inactive”. For `CN(Cc1cc(Br)cc(Br)c1N)C1CCCCC1`, the Potency was “inactive”. `CCCOc1ccc(C(=O)OCCN(CC)CC)cc1N` was tested, and the Potency was “inactive”. With `CCCCCCNC(=O)n1cc(F)c(=O)[nH]c1=O` the Potency was “inactive”. With `COc1ncnc(NS(=O)(=O)c2ccc(N)cc2)c1OC` the Potency was “inactive”. In the case of `COc1ccccc1OCC(O)COC(N)=O` (configuration not stated), the Potency is reported as “inactive”. In the case of `COCCCOc1cc(C[C@@H](C[C@H](N)[C@@H](O)C[C@H](C(=O)NCC(C)(C)C(N)=O)C(C)C)C(C)C)ccc1OC`, the Potency is reported as “inactive”. `CCOc1cc(N)c(Cl)cc1C(=O)NCC1CN(Cc2ccc(F)cc2)CCO1` (configuration not stated) was tested, and the Potency was “inactive”. In the case of `CCCN[C@H]1CCc2nc(N)sc2C1`, the Potency is reported as “inactive”. With `Cc1c(-c2ccc(O)cc2)n(Cc2ccc(OCCN3CCCCCC3)cc2)c2ccc(O)cc12` the Potency was “inactive”. In the case of `CC(=O)Oc1ccccc1C(=O)Nc1ncc([N+](=O)[O-])s1`, the Potency is reported as “inactive”. With `CO[C@@H]1[C@@H](OC(N)=O)[C@@H](O)[C@H](Oc2ccc3c(O)c(NC(=O)c4ccc(O)c(CC=C(C)C)c4)c(=O)oc3c2C)OC1(C)C` the Potency was “inactive”. In the case of `NC(=O)N1c2ccccc2CC(=O)c2ccccc21`, the Potency is reported as “inactive”. For `O=C(O)CSCC(=O)NC1CCSC1=O` (configuration not stated), the Potency was “inactive”. In the case of `CC[C@H](NC(C)C)[C@H](O)c1ccc(O)c2[nH]c(=O)ccc12`, the Potency is reported as “inactive”. `O=c1oc2c(O)c(O)cc3c(=O)oc4c(O)c(O)cc1c4c23` was tested, and the Potency was 496 nM (active) and 1.92 µM (active). `CC(N)C12CC3CC(CC(C3)C1)C2` (configuration not stated) was tested, and the Potency was “inactive”. `Cc1nnc(NS(=O)(=O)c2ccc(N)cc2)s1` was tested, and the Potency was “inactive”. With `NNC(=O)c1ccncc1` the Potency was “inactive”. In the case of `CN(C)CCc1c[nH]c2ccc(CS(=O)(=O)N3CCCC3)cc12`, the Potency is reported as “inactive”.

Source: PubChem BioAssay (NCATS)
Potency means the concentration at half of the fitted maximal effect.
